Screening data as filed in PubChem.
hgDAF-12 ag: H. glycines DAF-12 receptor agonists, primary screen, cell-based, luminescence, HEK293, GAL4 fusion, UAS-luciferase; HEK293 GAL4-hgDAF12 UAS-luciferase reporter, agonist luminescence; normalized to butyrate control; activation, % at 6.8 µM; hit rate 1.8% among 370,000; AID 687014, 2013;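 active = activation above a cutoff set at the mean of all screened compounds plus 3 SD, cut at about 10% in these data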;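 note: 0% = DMSO wells and 100% = sodium butyrate wells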
ssDAF12 agonist: S. stercoralis DAF-12 nuclear receptor activators, primary screen, cell-based, luminescence, HEK293, GRIP1 co-expression, lit1-tk-luc | Nuclear hormone receptor DAF-12 (Strongyloides stercoralis) | HEK293 ssDAF-12/GRIP1 lit1-tk-luc reporter; % of 3 µM dafachronic acid response | activation, % at 6.8 µM | hit rate 1% among 370,000;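 active = activation above the mean over all tested compounds plus 3 SD, cut at about 0.9% in these data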;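 note: 0% = DMSO-only wells and 100% = 3 µM delta7-dafachronic acid wells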
hcDAF12 agonist: H. contortus DAF-12 nuclear receptor activators, primary screen, cell-based, luminescence, HEK293, lit1-tk-luc reporter. activation, % at 6.8 µM. HEK293 hcDAF-12 lit1-tk-luc reporter; 0% DMSO, 100% Δ7-dafachronic acid. hit rate 1.4% among 370,000;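 active = activation above the mean of all tested compounds plus 3 SD, cut at about 5.5% in these data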;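 note: 100% = response to 3 µM Δ7-dafachronic acid high control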
DAX1 inh-1: DAX1 (NR0B1) inhibitors on StAR promoter, primary screen, cell-based, luminescence, SF-1 (NR5A1), full-length DAX-1; HEK293T StAR-luciferase reporter, SF-1/DAX-1 repression relief; inhibition, % at 6.8 µM; hit rate 1.1% among 370,000;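 active = inhibition above the mean over all tested compounds plus 3 SD, cut at about 3.6% in these data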;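 note: 0% = DAX-1 cells with DMSO and 100% = cells lacking DAX-1 with DMSO; higher inhibition means more luminescence from relief of DAX-1 repression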
DAX1 inh-2: DAX1 (NR0B1) inhibitors, primary screen, cell-based, HEK293, Gal4-DAX1, luciferase luminescence; Nuclear receptor subfamily 0 group B member 1 (Homo sapiens), P51843; HEK293 Gal4-DAX1 luciferase reporter; inhibition, % at 6.75 µM; hit rate 0.99% among 340,000;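 active = inhibition above the mean over all tested compounds plus 3 SD, cut at about 4.2% in these data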;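 note: 0% = DAX1-transfected cells with DMSO and 100% = empty-vector control cells with DMSO; inhibition shows as a rise in luminescence from relieved DAX1 repression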
DAX1 conf: DAX1 (NR0B1) inhibitors relieving SF-1 repression, confirmation, cell-based, luminescence, HEK293T, full-length DAX-1, SF-1 activated StAR promoter; shares compounds with DAX1 inh-1; HEK293T StAR-promoter luciferase reporter, SF-1/DAX-1 repression; inhibition, % at 6.8 µM; hit rate 87% among 2,400; AID 652134, 2013;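 active = inhibition above the average of every tested compound plus 3 SD, cut at about 3.8% in these data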;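 note: 0% = DAX-1 cells with DMSO and 100% = no DAX-1 control cells with DMSO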
SF1 mutant ctr: StAR reporter signal changes without DAX1, counter-screen for DAX1 inhibitor project, cell-based, luminescence, AF-2 mutant SF-1, transactivation; shares compounds with DAX1 inh-1; hit rate 78% among 2,400; HEK293 StAR-luciferase, SF-1 AF2 mutant; inhibition, % at 6.8 µM;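 active = inhibition above the mean of all tested compounds plus 3 SD, cut at about 3% in these data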;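 note: 0% = DAX-1 transfected cells with DMSO and 100% = cells without DAX-1 with DMSO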
LXR ag: LXR agonists, Gal4 luciferase reporter, confirmation, counter-screen for hcDAF-12 agonist project, cell-based, luminescence, HEK293, H. contortus campaign. shares compounds with hcDAF12 agonist. HEK293 Gal4-LXR tk-luc reporter, 24 h; normalized: DMSO 0%, positive control 100%. activation, % at 6.8 µM. 3,400 tested, under 10 active. AID 743027, 2013;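 active = mean percent activation of the reporter above a cutoff set as the average over tested compounds plus their standard deviation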
Target sequence (P55055 whole entry, looked up, the tested form may be a part): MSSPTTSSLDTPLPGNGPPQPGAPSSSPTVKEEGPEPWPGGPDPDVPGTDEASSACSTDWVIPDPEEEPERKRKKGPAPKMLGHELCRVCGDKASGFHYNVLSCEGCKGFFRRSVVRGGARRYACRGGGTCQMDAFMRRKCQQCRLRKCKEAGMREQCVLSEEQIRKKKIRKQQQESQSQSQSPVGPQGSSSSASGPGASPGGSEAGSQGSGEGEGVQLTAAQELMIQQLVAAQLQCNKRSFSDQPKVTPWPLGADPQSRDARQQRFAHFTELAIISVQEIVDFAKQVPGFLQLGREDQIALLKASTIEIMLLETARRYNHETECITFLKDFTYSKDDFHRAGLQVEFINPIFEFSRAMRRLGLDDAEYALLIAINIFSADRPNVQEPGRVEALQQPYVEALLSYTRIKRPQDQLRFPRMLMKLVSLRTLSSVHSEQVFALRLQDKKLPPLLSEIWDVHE
hcDAF12 ag: H. contortus DAF-12 receptor agonists, confirmation, cell-based, luminescence, HEK293, lit1-tk-luc, triplicate; activation, % at 6.8 µM; HEK293 hcDAF-12 lit1-tk-luc reporter; % of Δ7-dafachronic acid response; hit rate 61% among 3,400; shares compounds with hcDAF12 agonist;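 active = mean activation across triplicate tests above the threshold derived from the earlier primary screen, cut at about 5.5% in these data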;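 note: 0% = DMSO only wells and 100% = 3 µM Δ7-dafachronic acid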
hgDAF12 conf: H. glycines DAF-12 receptor agonists, confirmation, cell-based, luminescence, HEK293, GAL4-LBD fusion; shares compounds with hgDAF-12 ag; HEK293 GAL4-hgDAF12 luciferase reporter, agonist mode; percent of butyrate response; activation, % at 6.8 µM; hit rate 80% among 3,300; AID 743050, 2013;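 active = mean activation over triplicate wells above the hit cutoff derived from the earlier primary screen, cut at about 11% in these data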;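 note: 0% = DMSO low control and 100% = 2 mM sodium butyrate high control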
LXRb DAF12 ctr: LXR agonists, Gal4 luciferase reporter, confirmation, counter-screen for hgDAF-12 agonist project, cell-based, luminescence, HEK293, H. glycines campaign; AID 743051, 2013; 24 h; 3,300 tested, under 10 active; shares compounds with hgDAF-12 ag; activation, % at 6.8 µM;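 active = mean activation of the triplicate above a set limit carried over from the primary screen, none filed active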
Active calls of the source: *; . = no result given. Most compounds without a hit are left out; they make up all but 4.1% or so of the library.

SMILES | hgDAF-12 ag | ssDAF12 agonist | hcDAF12 agonist | DAX1 inh-1 | DAX1 inh-2 | DAX1 conf | SF1 mutant ctr | hgDAF12 conf | LXRb DAF12 ctr | others
COc1ccc(CN(CCN2CCOCC2)C(=O)c2cc(F)cc(F)c2)cc1OC | -3 | -1 | -1 | 0 | . | . | . | . | .
Cc1ccc2nc(-c3ccc(NC(=O)COC(=O)c4ccc(=O)[nH]c4)cc3)sc2c1 | 22* | 1.2* | 11* | 8.4* | 1 | 14* | 8.5* | 23* | 1 | LXR ag=2;hcDAF12 ag=11*
COc1ccccc1C=C1CCc2ccccc2C1=O | 18* | 0 | 7.2* | 8.6* | . | 3.9* | 1 | 13* | 1 | LXR ag=2;hcDAF12 ag=7.5*
COc1ccc([C@H]2Cc3cc(O)cc(O)c3C(=O)O2)cc1O | 18* | 2.3* | 14* | 5.2* | 4 | 20* | 13* | 25* | 1 | LXR ag=2;hcDAF12 ag=11*
Nc1nc2c(ncn2[C@@H]2O[C@H](C(=O)N[C@H](Cc3ccccc3)C(=O)NC3CCCCC3)[C@@H](O)[C@H]2O)c(=O)[nH]1 | 0 | -1 | -1 | 0 | . | . | . | . | .
O=c1c2c(nc3cc(-c4ccccc4Cl)[nH]n13)CCS2 | 16* | 1.5* | 5 | 5.6* | 2 | 3.9* | 3.4* | 12* | 1
Cc1csc(NC(=O)COc2ccc3c(c2)CCC3)n1 | 14* | 0 | 4 | 4.7* | 2 | 9.6* | 8.5* | 17* | 1
COc1ccccc1Cc1c(-c2ccc(C)cc2)nc2ccc(C)cn12 | 14* | 0 | 1 | 4.9* | . | 7.0* | 5.1* | 10 | 0
O=C(NOCc1ccccc1)c1ccc([N+](=O)[O-])cc1 | 15* | 1.8* | 2 | 7.3* | 0 | 9.7* | 5.2* | 12* | 1
Cc1ccc(-c2nc3cc(NC(=O)C(C)C)ccc3o2)cc1 | 13* | 1.3* | 7.9* | 5.1* | -1 | 14* | 4.4* | 15* | 1 | LXR ag=1;hcDAF12 ag=5
c1ccc(OC2CCN(c3ncnc4sccc34)CC2)cc1 | -6 | -3 | -6 | . | . | . | . | . | .
